Measured values published in PubChem BioAssay (NCATS).
Inconclusive results are not listed. Calls of active or inactive are those of the source. The call rests on the fitted dose curve; in most records, active means well fitted inhibition curve with a large enough effect; inconclusive means small, poorly fitted or top-dose-only effect; inactive means flat fitted curve, though single readings scatter.

Columns and labels:
Assay in all cases: qHTS profiling for inhibitors of Plasmodium falciparum proliferation (AID 504749); further: nearly all actives have a fitted effect of over 60% in size
3D7 = conditions: P. falciparum in erythrocytes, SYBR Green DNA, 72 h; series mostly up to 28.7 µM
How it was run: (§1)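 Parasite proliferation within erythrocytes, 72 h exposure. Endpoint: SYBR Green I fluorescence after overnight lysis at room temperature. Controls: 0.29 uM artemisinin, DMSO.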

ATS189 = conditions: P. falciparum in erythrocytes, SYBR Green DNA, 72 h; series mostly up to 28.7 µM
How it was run: as §1

C2A = conditions: P. falciparum in erythrocytes, SYBR Green DNA, 72 h; series mostly up to 28.7 µM
How it was run: as §1

CP185 = conditions: P. falciparum in erythrocytes, SYBR Green DNA, 72 h; series mostly up to 28.7 µM
How it was run: as §1

CP217 = conditions: P. falciparum in erythrocytes, SYBR Green DNA, 72 h; series mostly up to 28.7 µM
How it was run: as §1

CP237 = conditions: P. falciparum in erythrocytes, SYBR Green DNA, 72 h; series mostly up to 28.7 µM
How it was run: as §1

CP238 = conditions: P. falciparum in erythrocytes, SYBR Green DNA, 72 h; series mostly up to 28.7 µM
How it was run: as §1

CP247 = conditions: P. falciparum in erythrocytes, SYBR Green DNA, 72 h; series mostly up to 28.7 µM
How it was run: as §1

CP250 = conditions: P. falciparum in erythrocytes, SYBR Green DNA, 72 h; series mostly up to 12.8 µM
How it was run: as §1

CP252 = conditions: P. falciparum in erythrocytes, SYBR Green DNA, 72 h; series mostly up to 12.8 µM
How it was run: as §1

CP256 = conditions: P. falciparum in erythrocytes, SYBR Green DNA, 72 h; series mostly up to 28.7 µM
How it was run: as §1

ECU = conditions: P. falciparum in erythrocytes, SYBR Green DNA, 72 h; series mostly up to 28.7 µM
How it was run: as §1

FAB9 = conditions: P. falciparum in erythrocytes, SYBR Green DNA, 72 h; series mostly up to 28.7 µM
How it was run: as §1

HB3 = conditions: P. falciparum in erythrocytes, SYBR Green DNA, 72 h; series mostly up to 28.7 µM
How it was run: as §1

P93_24 = conditions: P. falciparum in erythrocytes, SYBR Green DNA, 72 h; series mostly up to 28.7 µM
How it was run: as §1

PAD = conditions: P. falciparum in erythrocytes, SYBR Green DNA, 72 h; series mostly up to 28.7 µM
How it was run: as §1

PC15 = conditions: P. falciparum in erythrocytes, SYBR Green DNA, 72 h; series mostly up to 28.7 µM
How it was run: as §1

PC49 = conditions: P. falciparum in erythrocytes, SYBR Green DNA, 72 h; series mostly up to 28.7 µM
How it was run: as §1

SC27B = conditions: P. falciparum in erythrocytes, SYBR Green DNA, 72 h; series mostly up to 28.7 µM
How it was run: as §1

TAB109 = conditions: P. falciparum in erythrocytes, SYBR Green DNA, 72 h; series mostly up to 12.8 µM
How it was run: as §1

Measured: Potency

C[C@]12CC[C@H](O)CC1=CCC1C2CC[C@]2(C)C(=O)CC[C@@H]12 (stereo not given in full)
inactive: all assays above

C[N+]1([O-])[C@@H]2CC(OC(=O)[C@@H](CO)c3ccccc3)C[C@@H]1[C@H]1O[C@H]12 (stereo not given in full)
inactive: all assays above

ClC1=C(Cl)C2(Cl)C3C4CC(C5OC45)C3C1(Cl)C2(Cl)Cl (stereo not given)
inactive: all assays above
